Compound activity deposited in PubChem by National Center for Advancing Translational Sciences (NCATS).
NS1 function inh: qHTS Assay for Inhibitors of Influenza NS1 Protein Function | 0.4% of 270,000 active | Potency, µM (titrated, usually from 46.1 µM), without a hit: top-dose activity, positive = more growth; calls by dose curve; also: potency is read from the fitted curve at half-maximal effect; actives are rising curves; nearly all actives have a fitted effect of over 50% in size
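Growth recovery, yeast-based: influenza A NS1 expressed in S. cerevisiae causes slow growth, and suppressors are detected by OD600. The parent strain without NS1 is used as positive control.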
Pf growth 48h: Primary qHTS for delayed death inhibitors of the malarial parasite plastid, 48 hour incubation. P. falciparum luciferase growth in erythrocytes, 48 h. Potency, µM (highest dose often 28.7 µM), for inactives: at the top dose activity change, negative = inhibition, usual class: inhibitors. 5.9% of 310,000 active. AID 504832, 2011; also: potency is read from the fitted curve at half-maximal effect; % is scaled to controls: 0 for no effect and ±100 for the full control effect
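Luminescence readout; reporter = integrated firefly luciferase in P. falciparum. RBC culture at 2% hematocrit, 0.1% parasitemia final, 37 C/5% CO2; decreased signal taken as growth inhibition.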
Cycloheximide cs: Cycloheximide Counterscreen for Small Molecule Inhibitors of Shiga Toxin. cell reporter, cycloheximide protein synthesis inhibition counterscreen. max response, %. 12% of 300,000 active. AID 2314, 2010; in the data active = max response mostly above about 13%, no sharp cut-off; inactive = mostly below about 14%; also: read at 38.3 µM for the half of the compounds with a filed dose; 0% is about no effect
FBPA Giardia inh: qHTS Assay for Inhibitors of Fructose-1,6-bisphosphate Aldolase from Giardia Lamblia | A8B2U2 | purified Giardia FBPA | Potency, µM (titrated, usually from 59.6 µM), without a hit: at the highest dose activity, negative = inhibition, usual class: inhibitors | 0.71% of 290,000 active | AID 2451, 2010; also: potency is read from the fitted curve at half-maximal effect; % is scaled to controls: 0 for no effect and ±100 for the full control effect; nearly all actives have a fitted effect of over 55% in size
Target sequence (A8B2U2 whole entry, looked up): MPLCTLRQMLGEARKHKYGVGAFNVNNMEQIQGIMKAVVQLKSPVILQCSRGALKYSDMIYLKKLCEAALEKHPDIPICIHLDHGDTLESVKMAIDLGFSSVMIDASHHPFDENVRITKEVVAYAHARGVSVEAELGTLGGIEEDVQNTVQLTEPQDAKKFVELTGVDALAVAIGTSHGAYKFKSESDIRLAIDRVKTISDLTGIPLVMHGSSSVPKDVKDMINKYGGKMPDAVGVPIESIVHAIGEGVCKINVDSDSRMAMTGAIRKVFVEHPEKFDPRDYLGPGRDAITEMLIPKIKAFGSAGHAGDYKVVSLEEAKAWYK
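40 nM FBPA preincubated 10 min at RT with compound (up to 57.5 uM final), then substrate plus GAPDH/TPI/NAD/arsenate coupling and diaphorase/resazurin added. Fluorescence read after 20 min at RT, 525/598 nm.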
Shiga inhibitor: A qHTS for Small Molecule Inhibitors of Shiga Toxin | inhibition, % at 38.7 µM | 9.2% of 290,000 active | Vero cells, Shiga toxin protein synthesis inhibition reporter; in the data active = inhibition mostly above about 28%, no sharp cut-off; inactive = mostly below about 43%; also: 0% is about no effect
Pf growth 96h: Primary qHTS for delayed death inhibitors of the malarial parasite plastid, 96 hour incubation. P. falciparum luciferase reporter growth, 96 h. Potency, µM (doses to about 28.7 µM), without a hit: at the highest dose activity change, negative = inhibition, most hits filed as inhibitors. 6.9% of 320,000 active. AID 504834, 2011; also: potency is read from the fitted curve at half-maximal effect; % is scaled to controls: 0 for no effect and ±100 for the full control effect
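96 h incubation, 37 C, 5% CO2, of luciferase-reporter P. falciparum-infected RBCs (2% hematocrit, 0.05% parasitemia final) with test compounds; endpoint luminescence.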
Numbers without * were called inactive; [ ] = another dose, or the depositor's remark. Sampled rows, rich in hits. Any-hit rate of the full collection: about 21%. Unless noted, calls follow the shape of the dose curve; as a rule, active = well fitted curve in the direction sought with a large enough effect; inconclusive = small, poorly fitted or top-dose-only effect, or another doubt; inactive = no such curve, though single readings can be large; an effect the other way counts as inactive or inconclusive.

How did O=C(COc1ccc(-c2ccccc2)cc1)Nc1cccnc1 do in these assays?
Pf growth 48h: 34%; Pf growth 96h: -21%

How did O=C(NNC1=NCCCCC1)Nc1cccc(Cl)c1 do in these assays?
Pf growth 48h: 136%; Cycloheximide cs: 12*; FBPA Giardia inh: -1%; Shiga inhibitor: 45; Pf growth 96h: 111%

What do the screens show for `COC(=O)NC(CCc1ccccc1)C(C(C)=O)C(=O)OC` (centres undefined)?
FBPA Giardia inh: 1%

What do the screens show for `CC(C)c1ccc(NC2CCCN(C(=O)c3ccc(N4CCOCC4)cc3)C2)cc1` (centres undefined)?
NS1 function inh: -12%; Pf growth 48h: -12%; Cycloheximide cs: 6; Shiga inhibitor: -6; Pf growth 96h: inconclusive

Results for C/C(=N\NC(=O)COc1ccccc1-c1ccccc1)c1cccnc1 ?
Pf growth 48h: inconclusive; Cycloheximide cs: -5; FBPA Giardia inh: 2%; Shiga inhibitor: -5; Pf growth 96h: -16%

Results for COc1ccc(C(=O)/C=C/Nc2ccc(S(=O)(=O)Nc3cccc(C(C)=O)c3)cc2)cc1 ?
NS1 function inh: -5%; Pf growth 48h: inconclusive; Cycloheximide cs: 39*; FBPA Giardia inh: 1%; Shiga inhibitor: 93*; Pf growth 96h: inconclusive

Results for COc1ccc(C2C3=C(CC(C)(C)CC3=O)Oc3ncn(CCO)c(=N)c32)cc1OC (centres undefined) ?
NS1 function inh: -1%; Cycloheximide cs: -3; FBPA Giardia inh: 3%; Shiga inhibitor: -16; Pf growth 96h: 230%

How did Cc1cnc(C(=O)OCC(=O)NCc2cccc(Cl)c2)cn1 do in these assays?
Pf growth 48h: -3%; Pf growth 96h: 4%

How did CCOc1ccc(C(=O)N2CCN(Cc3ccccc3)CC2)cc1OCC do in these assays?
NS1 function inh: -11%; Pf growth 48h: 3%; Cycloheximide cs: -2; FBPA Giardia inh: 10%; Shiga inhibitor: 14; Pf growth 96h: 165%

How did Oc1ccc(-c2nccc(-c3cccs3)n2)cc1 do in these assays?
NS1 function inh: -68%; Pf growth 48h: 92%; Cycloheximide cs: 58*; FBPA Giardia inh: 2%; Shiga inhibitor: 133*; Pf growth 96h: 98%

How did CN1CCC(N(C)S(=O)(=O)c2ccc(NC(=O)COc3ccc(Br)cc3Cl)cc2)CC1 do in these assays?
Pf growth 48h: 4.1µM*; Pf growth 96h: 2.1µM*

What do the screens show for `On1c(-c2ccccc2)nc2ccc(Cl)cc21`?
NS1 function inh: -78%; Pf growth 48h: inconclusive; Cycloheximide cs: 26; FBPA Giardia inh: -16%; Shiga inhibitor: 84*; Pf growth 96h: inconclusive

What do the screens show for `Nc1cc(Nc2ccc(Br)cc2)nc(N)n1`?
NS1 function inh: 3%; Pf growth 48h: inconclusive; Cycloheximide cs: 40*; FBPA Giardia inh: -9%; Shiga inhibitor: 70*; Pf growth 96h: 10µM*

What do the screens show for `O=C(CCCCCC(=O)N(CCO)CCO)N(CCO)CCO`?
NS1 function inh: -11%; Pf growth 48h: 13µM*; Cycloheximide cs: -1; FBPA Giardia inh: -7%; Shiga inhibitor: -3

Results for O=C(O)c1ccc(NS(=O)(=O)c2ccsc2C(=O)O)cc1 ?
FBPA Giardia inh: 16%

How did COc1ccc(NC(=O)c2oc3ccccc3c2NC(=O)c2ccco2)c(OC)c1 do in these assays?
NS1 function inh: -4%; Pf growth 48h: inconclusive; Cycloheximide cs: 11*; FBPA Giardia inh: -1%; Shiga inhibitor: 16; Pf growth 96h: inconclusive

How did CCCCCCOc1ccc(N2C(=O)CC(SCCN)C2=O)cc1 (centres undefined) do in these assays?
NS1 function inh: 12%; Pf growth 48h: 30%; Cycloheximide cs: 12*; FBPA Giardia inh: inconclusive; Shiga inhibitor: 26; Pf growth 96h: 65%

How did O=C(C[n+]1cccc2ccccc21)c1ccccc1 do in these assays?
NS1 function inh: 23%; Pf growth 48h: inconclusive; Cycloheximide cs: 6; FBPA Giardia inh: -7%; Shiga inhibitor: 26; Pf growth 96h: 13µM*
